Reference: PubChem BioAssay (EPA / NIEHS)
Where “and” joins values, the source holds several entries; their conditions need not be identical. Identical values can stand only once. Records with an inconclusive call do not appear. Calls of active or inactive are those of the source. How the source made its calls, unless noted: active means hit-call score of the fitted dose curve at least 0.9, where 1 is the maximum; inactive means score below 0.9.

Legend:
[1] = molecular target: Glucocorticoid receptor (Homo sapiens) (UniProt P04150); assay: ATG_GR_TRANS: Attagene TRANS-FACTORIAL HepG2 Assay for human Glucocorticoid Receptor (GR) (AID 2282978; active means hit-call score of the fitted dose curve at least 0.9, where 1 is the maximum;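 further: activators score as hits since higher reporter transcript over DMSO is fitted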); conditions: HepG2 Attagene TRANS GR reporter, mRNA transcription
How it was run: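 HepG2 cells transiently transfected with multiplexed reporter units in which chimeric NR-GAL4 proteins drive GAL4-UAS reporters; 24 h compound exposure. Reporter mRNA measured by RT-PCR, 6-FAM labelling, HpaI digestion and capillary electrophoresis; gain-of-signal fitted versus DMSO.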

[2] = molecular target: Oxysterols receptor LXR-alpha (Homo sapiens) (UniProt Q13133); assay: ATG_LXRa_TRANS: Attagene TRANS-FACTORIAL HepG2 Assay for human Liver X Receptor alpha (LXRa) (AID 2282980; active means hit-call score of the fitted dose curve at least 0.9, where 1 is the maximum); conditions: HepG2 Attagene TRANS reporter, LXRa transactivation
How it was run: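 In this multiplexed TRANS system, compounds act on HepG2 cells carrying GAL4-UAS reporter units and a receptor-GAL4 fusion for 24 h. Induced reporter RNA is amplified, fluorescently labelled and sized by capillary electrophoresis, with DMSO as baseline.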

[3] = ATG_M_06_TRANS: Attagene TRANS-FACTORIAL HepG2 Assay for M06 Transcription Factor (Internal Marker) (AID 2282983; active means hit-call score of the fitted dose curve at least 0.9, where 1 is the maximum); conditions: HepG2 Attagene TRANS M06 internal marker reporter
How it was run: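 Multi-reporter-transfected HepG2, 24 h treatment; reporter transcripts quantified via RT-PCR, primer-extension labelling and CE. DMSO-normalized gain-of-signal fit.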

[4] = ATG_M_32_TRANS: Attagene TRANS-FACTORIAL HepG2 Assay for M32 Transcription Factor (Internal Marker) (AID 2282984; active means hit-call score of the fitted dose curve at least 0.9, where 1 is the maximum;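 further: transcript level of a background control reporter unit measured by RT-PCR and capillary electrophoresis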); conditions: HepG2 Attagene TRANS M32 internal marker reporter
How it was run: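 Internal background reporter in transfected HepG2: after 24 h chemical exposure, RNA reverse-transcribed, reporter cDNA amplified, fluorescently labelled and HpaI-cut, then sized by capillary electrophoresis. Gain of signal fitted against DMSO control.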

[5] = molecular target: Nuclear receptor subfamily 4 group A member 2 (Homo sapiens) (UniProt P43354); assay: ATG_NURR1_TRANS: Attagene TRANS-FACTORIAL HepG2 Assay for human Nuclear Receptor Related Protein 1 (NURR1) (AID 2282985; active means hit-call score of the fitted dose curve at least 0.9, where 1 is the maximum); conditions: HepG2 Attagene TRANS reporter, mRNA readout
How it was run: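 Reporter transcript induction, measured by RT-PCR with fluorescent labelling, HpaI digestion and capillary electrophoresis, after 24 hr dosing of human HepG2 cells transiently expressing an exogenous NR-Gal4 fusion with GAL4-UAS-driven reporters; DMSO as baseline.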

[6] = molecular target: Transcriptional activator Myb (Homo sapiens) (UniProt P10242); assay: ATG_Myb_CIS: Attagene CIS-FACTORIAL HepG2 Assay for human Myeloblastosis (Myb) Proto-Oncogene Transcription Factor (AID 2282986); conditions: HepG2 Attagene CIS-FACTORIAL Myb reporter transcription; actives raise or lower the signal
How it was run: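 HepG2 cells were transiently transfected with cis-regulated multiple reporter transcription units reflecting endogenous Myb activity, then exposed to compound for 24 hours. Reporter mRNA was measured by RT-PCR with capillary electrophoresis; bidirectional fitting versus DMSO baseline.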

[7] = molecular target: Nuclear respiratory factor 1 (Homo sapiens) (UniProt Q16656); assay: ATG_NRF1_CIS: Attagene CIS-FACTORIAL HepG2 Assay for human Nuclear Respiratory Factor 1 (NRF1) Orphan Gene (AID 2282987); conditions: HepG2 NRF1 cis-element reporter, Attagene multiplex; actives raise or lower the signal
How it was run: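 HepG2 cells transiently transfected with multiple reporter transcription units under cis-regulatory promoter control, so endogenous transcription-factor activity is read. After 24 h compound exposure, reporter mRNA quantified by RT-PCR, fluorescent labelling, HpaI digestion and capillary electrophoresis; bidirectional fitting versus DMSO.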

[8] = ATG_NFI_CIS: Attagene CIS-FACTORIAL HepG2 Assay for human Nuclear Factor I (NFI) (AID 2282989); conditions: HepG2 cis-regulatory reporter, NFI response element transcription; actives raise or lower the signal
How it was run: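 Reporter transcripts were measured by RT-PCR with fluorescent primer extension and capillary electrophoresis 24 h post-treatment. HepG2 cells carried transiently transfected cis-regulated reporter constructs reporting endogenous factor activity; gain or loss fitted against DMSO baseline.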

[9] = molecular target: Myc proto-oncogene protein (Homo sapiens) (UniProt P01106); assay: ATG_Myc_CIS: Attagene CIS-FACTORIAL HepG2 Assay for human Myelocytomatosis (Myc) Proto-Oncogene Transcription Factor (AID 2282990); conditions: HepG2, Attagene cis-reporter transcription factor activity; actives raise or lower the signal
How it was run: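 After 24 h chemical treatment of HepG2 cells carrying multiplexed cis-regulated reporter constructs, reporter transcripts quantified by RT-PCR and capillary electrophoresis of fluorescent fragments. Gain or loss fitted against DMSO baseline.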

[10] = ATG_NF_kB_CIS: Attagene CIS-FACTORIAL HepG2 Assay for human Nuclear Factor Kappa B (NF-kB) (AID 2282991); conditions: HepG2 Attagene cis-factorial NF-kB reporter mRNA; actives raise or lower the signal
How it was run: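 HepG2 cells transiently transfected with multiplexed cis-element reporter units measuring endogenous transcription factor activity; reporter mRNA read 24 h after dosing by RT-PCR, fluorescent labelling, HpaI digestion and capillary electrophoresis. Bidirectional fit against DMSO baseline.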

[11] = ATG_NRF2_ARE_CIS: Attagene CIS-FACTORIAL HepG2 Assay for human Nuclear Factor Erythroid 2 Related Factor 2 (NFR2) response to Antioxidant Response Elements (ARE) (AID 2282992); conditions: HepG2 Attagene ARE/NRF2 reporter, transcription factor activity; actives raise or lower the signal
How it was run: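 Endogenous transcription factor activity read out as reporter transcript levels (RT-PCR plus capillary electrophoresis, fluorescence) in transiently transfected HepG2 cells. Measured at 24 h after dosing; gain or loss of signal fitted versus DMSO.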

[12] = ATG_Oct_MLP_CIS: Attagene CIS-FACTORIAL HepG2 Assay for human Octamer-Binding Transcription Factor (Oct) (AID 2282993); conditions: HepG2 Attagene cis-factorial Oct reporter, mRNA; actives raise or lower the signal
How it was run: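 Readout is reporter transcript level from RT-PCR with fluorescent primer extension and capillary electrophoresis, fitted in both directions against DMSO. Transfected HepG2 reporter units report endogenous factor activity after 24 h dosing.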

[13] = molecular target: Cellular tumor antigen p53 (Homo sapiens) (UniProt P04637); assay: ATG_p53_CIS: Attagene CIS-FACTORIAL HepG2 Assay for human p53 Transcription Factor (AID 2282994); conditions: HepG2 p53 cis-element reporter, Attagene mRNA; actives raise or lower the signal
How it was run: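 Endogenous p53 activity read in transiently transfected HepG2 from a cis-element-driven reporter transcript after 24 h exposure. RNA reverse-transcribed, PCR-amplified, fluorescently labelled and sized by capillary electrophoresis; gain or loss fitted against DMSO baseline.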

[14] = BSK_3C_TissueFactor: BioMAP Diversity Plus: 3C Assay for Tissue Factor Biomarker Activity (AID 2282997); conditions: BioMAP 3C HUVEC, tissue factor biomarker readout; actives raise or lower the signal
How it was run: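 In this endothelial system, HUVEC are treated for 24 h and Tissue Factor is assessed by ELISA, normalised to DMSO.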

[15] = BSK_3C_VCAM1: BioMAP Diversity Plus: 3C Assay for Vascular cell adhesion molecule 1 (VCAM1) Biomarker Activity (AID 2282999); conditions: BioMAP 3C HUVEC, VCAM1 ELISA, cytokine-stimulated; actives raise or lower the signal
How it was run: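 Activity fitted in both directions relative to DMSO, with ELISA measurement of the surface marker on primary HUVEC (3C) at 24 h post-treatment; parallel SRB staining (0.1% SRB, TCA-fixed, 560 nm) flagged overt cytotoxicity.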

[16] = molecular target: Bile acid receptor (Homo sapiens) (UniProt Q96RI1); assay: ATG_FXR_TRANS: Attagene TRANS-FACTORIAL HepG2 Assay for Farnesoid X Receptor (FXR) (AID 2282979; active means hit-call score of the fitted dose curve at least 0.9, where 1 is the maximum;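 further: hits raise reporter mRNA above DMSO so AC50 marks FXR activation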); conditions: HepG2 Attagene TRANS FXR-GAL4 reporter transcription
How it was run: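 After 24 h chemical treatment of transfected HepG2 cells, GAL4-UAS reporter transcripts driven by an exogenous FXR-GAL4 fusion were measured by RT-PCR and capillary electrophoresis. Increases over DMSO were fitted.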

[17] = BSK_3C_uPAR: BioMAP Diversity Plus: 3C Assay for Urokinase-type plasminogen activator receptor (uPAR) Biomarker Activity (AID 2282998); conditions: BioMAP 3C HUVEC, uPAR biomarker ELISA; actives raise or lower the signal
How it was run: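 Cell-surface uPAR on HUVEC (3C system) read by ELISA at 24 h post-treatment, with DMSO as baseline and fitting in both directions. Parallel cultures stained with SRB to flag overt cytotoxicity.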

Chain of Cellular tumor antigen p53 (Homo sapiens) (P04637 whole entry, looked up): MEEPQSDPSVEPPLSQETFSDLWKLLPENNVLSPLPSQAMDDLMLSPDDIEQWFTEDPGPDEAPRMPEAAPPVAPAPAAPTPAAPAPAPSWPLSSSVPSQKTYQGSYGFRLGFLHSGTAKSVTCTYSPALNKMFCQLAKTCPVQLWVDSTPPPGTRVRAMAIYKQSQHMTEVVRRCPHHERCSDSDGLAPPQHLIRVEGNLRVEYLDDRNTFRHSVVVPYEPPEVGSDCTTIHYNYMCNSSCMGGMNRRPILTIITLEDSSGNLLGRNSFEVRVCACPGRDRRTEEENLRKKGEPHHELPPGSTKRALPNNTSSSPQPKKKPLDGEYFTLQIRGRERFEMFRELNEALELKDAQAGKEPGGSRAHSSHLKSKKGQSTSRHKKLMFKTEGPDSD
Chain of Nuclear respiratory factor 1 (Homo sapiens) (Q16656 whole entry, looked up): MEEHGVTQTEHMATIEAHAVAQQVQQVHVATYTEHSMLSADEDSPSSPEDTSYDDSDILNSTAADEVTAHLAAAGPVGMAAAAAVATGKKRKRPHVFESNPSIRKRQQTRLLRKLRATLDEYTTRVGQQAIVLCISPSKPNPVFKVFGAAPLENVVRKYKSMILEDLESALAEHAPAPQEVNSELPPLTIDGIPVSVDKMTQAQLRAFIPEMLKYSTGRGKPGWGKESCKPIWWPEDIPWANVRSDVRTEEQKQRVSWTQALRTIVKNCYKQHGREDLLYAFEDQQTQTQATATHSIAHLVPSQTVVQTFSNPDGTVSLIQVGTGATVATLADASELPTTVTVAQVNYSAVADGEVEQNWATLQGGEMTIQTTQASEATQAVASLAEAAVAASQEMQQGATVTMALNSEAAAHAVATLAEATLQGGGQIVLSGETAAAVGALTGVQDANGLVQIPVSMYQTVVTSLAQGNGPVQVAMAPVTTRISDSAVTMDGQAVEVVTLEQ
Chain of Glucocorticoid receptor (Homo sapiens) (P04150 whole entry, looked up, the tested form may be a part): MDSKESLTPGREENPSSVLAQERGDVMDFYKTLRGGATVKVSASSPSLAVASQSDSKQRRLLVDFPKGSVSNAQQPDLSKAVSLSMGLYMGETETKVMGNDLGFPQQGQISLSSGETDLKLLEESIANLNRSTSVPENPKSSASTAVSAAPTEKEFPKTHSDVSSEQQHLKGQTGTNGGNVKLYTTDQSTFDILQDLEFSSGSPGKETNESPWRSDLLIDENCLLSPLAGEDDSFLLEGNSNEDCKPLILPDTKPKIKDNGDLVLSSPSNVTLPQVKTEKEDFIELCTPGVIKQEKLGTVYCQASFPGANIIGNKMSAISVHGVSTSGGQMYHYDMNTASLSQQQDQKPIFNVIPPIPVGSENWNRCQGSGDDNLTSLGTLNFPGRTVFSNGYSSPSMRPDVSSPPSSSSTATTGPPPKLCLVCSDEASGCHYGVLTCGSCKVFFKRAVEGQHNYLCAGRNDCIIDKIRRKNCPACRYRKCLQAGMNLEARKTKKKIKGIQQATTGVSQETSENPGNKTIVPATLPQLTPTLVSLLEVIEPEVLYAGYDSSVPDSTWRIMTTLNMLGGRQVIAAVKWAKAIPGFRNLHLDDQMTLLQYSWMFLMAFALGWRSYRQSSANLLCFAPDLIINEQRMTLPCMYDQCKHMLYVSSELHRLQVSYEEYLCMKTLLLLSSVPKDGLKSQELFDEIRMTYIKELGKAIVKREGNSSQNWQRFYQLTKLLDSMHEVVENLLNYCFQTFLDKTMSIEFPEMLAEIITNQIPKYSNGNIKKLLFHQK
Chain of Myc proto-oncogene protein (Homo sapiens) (P01106 whole entry, looked up, the tested form may be a part): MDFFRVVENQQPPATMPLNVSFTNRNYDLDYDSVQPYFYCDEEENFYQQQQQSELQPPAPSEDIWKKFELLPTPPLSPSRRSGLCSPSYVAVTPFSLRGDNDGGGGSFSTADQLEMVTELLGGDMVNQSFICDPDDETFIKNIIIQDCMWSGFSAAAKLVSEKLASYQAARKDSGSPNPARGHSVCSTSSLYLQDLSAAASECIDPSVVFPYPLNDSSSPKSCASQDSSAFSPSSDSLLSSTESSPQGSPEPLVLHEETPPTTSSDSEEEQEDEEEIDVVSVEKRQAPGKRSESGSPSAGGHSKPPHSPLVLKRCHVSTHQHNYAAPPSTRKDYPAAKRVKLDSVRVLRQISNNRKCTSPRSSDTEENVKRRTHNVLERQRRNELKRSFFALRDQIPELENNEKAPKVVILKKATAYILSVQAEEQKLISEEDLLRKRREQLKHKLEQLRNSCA
Chain of Nuclear receptor subfamily 4 group A member 2 (Homo sapiens) (P43354 whole entry, looked up, the tested form may be a part): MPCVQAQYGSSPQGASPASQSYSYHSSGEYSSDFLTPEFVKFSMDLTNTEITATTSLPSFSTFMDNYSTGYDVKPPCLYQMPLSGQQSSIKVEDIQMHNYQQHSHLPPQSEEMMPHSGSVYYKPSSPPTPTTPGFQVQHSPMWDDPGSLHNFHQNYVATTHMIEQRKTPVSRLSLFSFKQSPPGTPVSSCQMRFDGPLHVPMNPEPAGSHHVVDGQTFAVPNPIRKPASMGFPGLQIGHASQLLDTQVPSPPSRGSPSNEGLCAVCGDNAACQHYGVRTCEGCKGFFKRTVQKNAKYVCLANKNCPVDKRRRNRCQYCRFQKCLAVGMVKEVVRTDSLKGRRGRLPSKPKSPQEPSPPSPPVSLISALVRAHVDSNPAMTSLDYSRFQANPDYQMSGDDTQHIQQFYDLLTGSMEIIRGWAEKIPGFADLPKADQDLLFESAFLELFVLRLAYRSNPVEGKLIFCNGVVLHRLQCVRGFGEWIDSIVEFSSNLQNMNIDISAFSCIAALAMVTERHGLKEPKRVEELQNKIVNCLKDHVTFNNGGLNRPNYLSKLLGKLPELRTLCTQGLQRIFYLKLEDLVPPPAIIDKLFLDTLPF
Chain of Bile acid receptor (Homo sapiens) (Q96RI1 whole entry, looked up, the tested form may be a part): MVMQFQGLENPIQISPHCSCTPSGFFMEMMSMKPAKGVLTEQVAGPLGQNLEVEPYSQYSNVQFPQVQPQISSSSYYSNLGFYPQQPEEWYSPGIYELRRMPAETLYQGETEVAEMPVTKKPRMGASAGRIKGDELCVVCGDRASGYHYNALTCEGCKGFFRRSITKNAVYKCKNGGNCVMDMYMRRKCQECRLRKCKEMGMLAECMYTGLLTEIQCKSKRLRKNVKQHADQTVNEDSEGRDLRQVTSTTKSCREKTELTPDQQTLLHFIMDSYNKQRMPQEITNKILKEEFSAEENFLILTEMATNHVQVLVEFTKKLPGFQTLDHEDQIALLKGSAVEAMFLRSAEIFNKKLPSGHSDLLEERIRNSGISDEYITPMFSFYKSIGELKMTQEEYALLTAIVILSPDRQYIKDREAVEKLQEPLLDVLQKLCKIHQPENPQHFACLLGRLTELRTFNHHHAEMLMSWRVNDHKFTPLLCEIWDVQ
Chain of Transcriptional activator Myb (Homo sapiens) (P10242 whole entry, looked up): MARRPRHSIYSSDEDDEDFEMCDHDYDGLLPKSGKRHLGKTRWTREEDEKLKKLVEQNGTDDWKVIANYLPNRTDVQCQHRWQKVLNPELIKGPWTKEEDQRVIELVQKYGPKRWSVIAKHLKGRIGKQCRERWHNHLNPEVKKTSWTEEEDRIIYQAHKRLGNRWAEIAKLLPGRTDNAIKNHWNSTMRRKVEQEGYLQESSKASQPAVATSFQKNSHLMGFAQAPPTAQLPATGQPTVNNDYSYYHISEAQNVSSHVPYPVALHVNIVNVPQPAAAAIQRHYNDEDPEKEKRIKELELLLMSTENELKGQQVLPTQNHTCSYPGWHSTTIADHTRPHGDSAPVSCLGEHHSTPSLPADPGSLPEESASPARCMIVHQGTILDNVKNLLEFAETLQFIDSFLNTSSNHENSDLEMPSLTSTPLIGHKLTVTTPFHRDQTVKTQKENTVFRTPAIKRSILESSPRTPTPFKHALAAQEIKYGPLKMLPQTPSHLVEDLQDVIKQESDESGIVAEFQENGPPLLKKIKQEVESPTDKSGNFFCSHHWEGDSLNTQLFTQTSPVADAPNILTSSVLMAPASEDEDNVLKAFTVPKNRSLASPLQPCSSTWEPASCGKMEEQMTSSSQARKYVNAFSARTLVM
Chain of Oxysterols receptor LXR-alpha (Homo sapiens) (Q13133 whole entry, looked up, the tested form may be a part): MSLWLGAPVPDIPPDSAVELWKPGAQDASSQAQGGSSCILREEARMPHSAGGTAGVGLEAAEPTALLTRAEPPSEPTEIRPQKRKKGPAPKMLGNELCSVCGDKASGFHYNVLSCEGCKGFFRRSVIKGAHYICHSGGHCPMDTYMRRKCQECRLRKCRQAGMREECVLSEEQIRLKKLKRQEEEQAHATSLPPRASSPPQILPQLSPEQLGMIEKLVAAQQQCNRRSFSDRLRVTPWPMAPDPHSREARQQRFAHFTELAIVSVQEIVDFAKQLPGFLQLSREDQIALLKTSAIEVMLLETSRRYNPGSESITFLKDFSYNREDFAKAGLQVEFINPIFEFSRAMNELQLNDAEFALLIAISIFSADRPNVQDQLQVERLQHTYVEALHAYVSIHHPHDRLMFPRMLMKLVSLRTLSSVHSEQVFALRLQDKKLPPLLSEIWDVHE

SMILES	outcome [1]	outcome [2]	outcome [3]	outcome [4]	outcome [5]	outcome [6]	outcome [7]	outcome [8]	outcome [9]	outcome [10]	AC50 [11]	outcome [12]	outcome [13]	AC50 [14]	AC50 [15]	outcome [16]	outcome [11]	outcome [17]	outcome [14]	outcome [15]
Cc1cc(C)c(O)c(C(C)(C)C)c1	inactive	inactive	inactive	inactive	inactive	inactive	inactive	inactive	inactive	inactive	52.2 µM (active)	inactive	inactive	26.9 µM (active)	31.6 µM (active)	–	–	–	–	–
OCCC(O)CO (stereo unspecified)	inactive	–	–	–	–	inactive	inactive	inactive	inactive	inactive	–	inactive	inactive	–	–	inactive	inactive	–	–	–
C=CC(=O)OCCC(F)(F)C(F)(F)C(F)(F)C(F)(F)F	inactive	–	inactive	inactive	inactive	inactive	inactive	inactive	inactive	inactive	98.8 µM (active)	inactive	inactive	22.2 µM (active) and 26.3 µM (active)	16.6 µM (active) and 15.6 µM (active)	inactive	–	inactive	–	–
O=C(O)C(F)(F)C(F)(F)C(F)(F)OC(F)(C(F)(F)F)C(F)(F)F	inactive	inactive	–	inactive	inactive	inactive	inactive	inactive	inactive	inactive	113 µM (active)	inactive	inactive	–	–	inactive	–	–	inactive	inactive
